High-throughput results as filed in PubChem.
NOMO-1 viab: NOMO-1 AML cell viability reduction, primary screen, STK33 inhibitor project, CellTiter-Glo luminescence; NOMO-1 AML viability, 72 h; 37,000 compounds, 7.5% hits; inhibition, % (test concentration not listed); AID 2330, 2010; in the data active means inhibition above about 80%
Shh pathway inh: Hedgehog pathway signaling inhibitors, primary screen, luminescence, Shh-LIGHT2 cells, Gli-luciferase | Shh-LIGHT2 Gli-luciferase reporter, 30 h | inhibition, % (concentration not given with the values) | 22,000 compounds, 2.1% hits | AID 2313, 2010;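 active means mean inhibition across valid replicates above about 65%, limit read from the data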;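 further: pathway switched on by Shh-conditioned medium diluted 1 in 25 in low serum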
MITF inhib: inhibitors of MITF, primary screen, MITF inhibitor project, cell-based, luminescence | TRPM1 promoter luciferase, 24 h | inhibition, % (concentration not given with the values) | 37,000 compounds, 0.28% hits; in the data active means inhibition above about 85%;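 further: human melanocyte line stably carrying TRPM1 promoter luciferase reporter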
Numbers without * were called inactive. A selection: hits, their analogues and other compounds. The true share with any hit is near 7.9%.

Screening Cc1coc(C)c1C(=O)CC1(O)C(=O)N(CCc2ccccc2)c2ccccc21 (stereo not given) returned NOMO-1 viab 23 and MITF inhib 22.
`CC(C)(C)NC(=O)C[n+]1cccc(/C=N/O)c1` gave NOMO-1 viab 2, Shh pathway inh -18 and MITF inhib -10.
For CNC(=O)c1c(N)sc2c1CCCCC2 the results were NOMO-1 viab 126*, Shh pathway inh -23 and MITF inhib -10.
`CS(=O)(=O)N(CC(=O)Nc1ccccc1Sc1ccccc1)c1cccc(C(F)(F)F)c1` gave NOMO-1 viab 23 and MITF inhib 23.
CC(C)NC(=O)Nc1ccc2c(c1)C(=O)N([C@H](C)CO)C[C@H](C)[C@H](CN(C)Cc1ccc(C(=O)Nc3ccccc3N)cc1)OCCCC[C@@H](C)O2 was read as NOMO-1 viab 27 and MITF inhib -10.
`C[C@H](CO)N1C[C@H](C)[C@H](CN(C)Cc2ccc(-c3ccccc3)cc2)Oc2ccc(N(C)C)cc2C1=O` gave NOMO-1 viab 70, Shh pathway inh 7 and MITF inhib -11.
`COc1ccc(NC(=O)CSc2cc(C)c3cccc(C)c3n2)cc1` gave NOMO-1 viab 105* and MITF inhib 36.
Screening Cc1ccc(S(=O)(=O)N2c3ccccc3C(C)(c3ccccc3)CC2(C)C)cc1 (stereo not given) returned NOMO-1 viab 108*, Shh pathway inh 57 and MITF inhib 41.
Screening C[C@H]1CN([C@@H](C)CO)C(=O)c2cccc(NC(=O)Nc3ccc4c(c3)OCO4)c2O[C@H]1CN(C)Cc1ccc(C(F)(F)F)cc1 returned NOMO-1 viab 15, Shh pathway inh -54 and MITF inhib -3.
For COc1cc2c(cc1NC(=O)COc1cccc(C)c1C)oc1ccccc12 the results were NOMO-1 viab 15 and MITF inhib -5.
COc1ccc(NC(=O)Nc2ccc3c(c2)C(=O)N([C@H](C)CO)C[C@H](C)[C@@H](CN(C)Cc2ccc(Cl)c(Cl)c2)OCCCC[C@@H](C)O3)cc1 was read as NOMO-1 viab 43, Shh pathway inh 21 and MITF inhib 20.
For C[C@@H]1CN([C@@H](C)CO)C(=O)c2cc(NC(=O)C3CC3)ccc2O[C@@H]1CN(C)S(C)(=O)=O the results were NOMO-1 viab -11, Shh pathway inh -3 and MITF inhib -1.
Screening NC[C@@H]1O[C@H](C23CC4CC(CC(C4)C2)C3)Cc2c1ccc(O)c2O returned NOMO-1 viab 107*, Shh pathway inh -7 and MITF inhib 1.
Screening Cc1nc(NCCN2CCOCC2)c2sc3nc4c(cc3c2n1)COC(C)(C)C4 returned NOMO-1 viab 8 and MITF inhib -13.
Nc1ncnc2c1ncn2C1OC(CO)[C@H](O)[C@@H]1S (stereo not given in full) was read as NOMO-1 viab -8, Shh pathway inh -8 and MITF inhib -1.
CC(C)NC(=O)Nc1ccc2c(c1)CC(=O)N([C@@H](C)CO)C[C@H](C)[C@H](CN(C)Cc1ccc(C(F)(F)F)cc1)O2 was read as NOMO-1 viab 23, Shh pathway inh 12 and MITF inhib -5.
Screening C[C@@H]1CN([C@@H](C)CO)C(=O)c2cccc(NC(=O)Nc3ccc(C(F)(F)F)cc3)c2O[C@@H]1CN(C)Cc1ccc(C(=O)O)cc1 returned NOMO-1 viab -12, Shh pathway inh -16 and MITF inhib -7.
For Cn1c(/C=C/C=C/N2CCCC2)nc2ccccc2c1=O the results were NOMO-1 viab 121*, Shh pathway inh -3 and MITF inhib -13.
Screening COc1ccc(NC(=O)c2ccc(OC(C)C(=O)O)cc2)cc1Cl (stereo not given) returned NOMO-1 viab -10 and MITF inhib 9.
For C[C@@H]1CN([C@H](C)CO)C(=O)c2cccc(NS(=O)(=O)c3ccccc3)c2O[C@H]1CN(C)Cc1ccc(C(=O)Nc2ccccc2N)cc1 the results were NOMO-1 viab 58 and MITF inhib -20.
For C[C@H]1CN([C@@H](C)CO)C(=O)c2cccc(NC(=O)Nc3ccc(F)cc3)c2O[C@@H]1CN(C)Cc1ccc(Cl)c(Cl)c1 the results were NOMO-1 viab 109*, Shh pathway inh -7 and MITF inhib 32.
